Laboratory results: the supplement of paper PMC7156485
± gives the standard deviation of the averaged measurements.

Columns and labels:
Conditions in all cases: concentration: 10 µM; 24 h
HCC1569 [1] = experiment: cell number relative to DMSO (% of DMSO); higher = more cells (less growth inhibition / toxicity)
Summary of the method: (§1)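 Using 384-well plates with 800 cells per well in RPMI plus 10% FBS, HCC1569 and TDF cells were exposed to compounds at 10 µM, in triplicate, for 24 h at 37 °C. Imaging of six fields per well at ×10 followed H1.0 and DAPI staining. The reported quantity, H1.0 nuclear intensity or cell number, is a median of replicates given as percent of the plate control, and HCC1569 values were smoothed for positional effects.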

TDF [2] = experiment: as above
Summary of the method: as §1

TDF [3] = experiment: H1.0 immunofluorescence intensity relative to DMSO (% of DMSO); higher = stronger H1.0 induction, active = 120 or more
Summary of the method: as §1

HCC1569 [4] = experiment: H1.0 immunofluorescence intensity relative to DMSO (% of DMSO); higher = stronger H1.0 induction, active = 140 or more
Summary of the method: as §1
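Throughout, for H1.0 immunofluorescence intensity relative to DMSO: TDF is a line of transformed human dermal fibroblasts of mesenchymal origin.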
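Throughout, for cell number relative to DMSO: TDF denotes transformed human dermal fibroblasts of mesenchymal origin.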

| Structure (SMILES) | cell number (HCC1569 [1]) | cell number (TDF [2]) | H1.0 immunofluorescence intensity (TDF [3]) | H1.0 immunofluorescence intensity (HCC1569 [4]) |
| --- | --- | --- | --- | --- |
| COc1ccc(-c2cc(=O)c3c(O)cc(O)cc3o2)cc1 [Acacetine] | 98.4 | 95.3 | 100 (inactive) | 90.7 (inactive) |
| CC(C)NCC(O)COc1cccc2ccccc12.Cl (racemic) | 101 | 91.5 | 98.8 (inactive) | 94.2 (inactive) |
| CN(Cc1cc(Br)cc(Br)c1N)C1CCCCC1 [Bromhexine] | 98.8 | 110 | 88.6 (inactive) | 123 (inactive) |
| O=C(O)C=Cc1cnc[nH]1 [4-Imidazoleacrylic acid] | 101 | 107 | 97.2 (inactive) | 108 (inactive) |
| CCCCCC(O)C=CC1C(O)CC(O)C1CC(=O)CCC(=O)O (stereo not drawn) [2,3-Dinor-6-keto-prostaglandin F1a] | 103 | 114 | 88.8 (inactive) | 101 (inactive) |
| O=C(C=Cc1ccc(O)c(O)c1)OCCc1ccccc1 | 74.8 ± 3.7 | 85.77 ± 0.57 | 93.1 (inactive) | 113 (inactive) |
| COc1cc(CC2C(=O)OCC2Cc2ccc(OC)c(OC)c2)ccc1O (stereo not drawn) | 80.5 | 74.6 | 103 (inactive) | 156 (active) |
| Cc1cccc(Nc2ccccc2C(=O)O)c1C [Mefenamic acid] | 104 | 107 | 104 (inactive) | 90.5 (inactive) |
| NC1CCN(c2nc3c(cc2F)c(=O)c(C(=O)O)cn3-c2ccc(F)cc2F)C1 (stereo not drawn) [Tosufloxacin] | 106 | 102 | 105 (inactive) | 104 (inactive) |
| COc1ccc2nc(S(=O)Cc3ncc(C)c(OC)c3C)[nH]c2c1 (stereo not drawn) [Omeprazole] | 100 | 102 | 95.5 (inactive) | 111 (inactive) |
| CCCCCCCCCCCC(CC1OC(=O)C1CCCCCC)OC(=O)C(CC(C)C)NC=O (stereo not drawn) [Tetrahydrolipistatin] | 100 | 99.2 | 99.2 (inactive) | 90.5 (inactive) |
| CN(C)[C@@H](CCOc1cccc2ccccc12)c1ccccc1.Cl | 90.3 | 92.4 | 104 (inactive) | 142 (active) |
| NCC(O)c1ccc(O)c(O)c1.O=C(O)C(O)C(O)C(=O)O (stereo not drawn) [L(-)-Norepinephrine bitartrate] | 109 | 106 | 95.8 (inactive) | 94.6 (inactive) |
| Cc1ccc(Nc2nccc(N(C)c3ccc4c(C)n(C)nc4c3)n2)cc1S(N)(=O)=O [Pazopanib] | 74.3 | 100 | 94.6 (inactive) | 156 (active) |
| O=C1Nc2ccc(Cl)cc2C(C#CC2CC2)(C(F)(F)F)O1 (stereo not drawn) [Efavirenz] | 101 | 98.5 | 97.6 (inactive) | 111 (inactive) |
| COc1ccccc1N1CCN(CCCCNS(=O)(=O)c2cccc3c(N(C)C)cccc23)CC1.O=C(O)C=CC(=O)O [Cortexolone maleate] | 85.1 | 99.8 | 117 (inactive) | 131 (inactive) |
| CCC1(O)CC2CN(CCc3c([nH]c4ccccc34)C(C(=O)OC)(c3cc4c(cc3OC)N(C)C3C(O)(C(=O)OC)C(OC(C)=O)C5(CC)C=CCN6CCC43C65)C2)C1.O=S(=O)(O)O (stereo not drawn) [Vinblastine sulfate] | 53.3 | 11.2 | 156 (active) | 131 (inactive) |
| CCCCCCCCC=CCCCCCCCCCCCCCC(=O)O [15(Z)-Tetracosenoic acid] | 103 | 98.8 | 94.8 (inactive) | 99.1 (inactive) |
| CN1Cc2c(N)cccc2C(c2ccccc2)C1.O=C(O)C=CC(=O)O (stereo not drawn) [Nomifensine maleate] | 102 | 104 | 89 (inactive) | 101 (inactive) |

| Structure (SMILES) | cell number (HCC1569 [1]) | cell number (TDF [2]) | H1.0 immunofluorescence intensity (TDF [3]) | H1.0 immunofluorescence intensity (HCC1569 [4]) |
| --- | --- | --- | --- | --- |
| CC12C=CC(=O)C=C1CCC1C2C(=O)CC2(C)C1CCC2(O)C(=O)CO (stereo not drawn) [Prednisone] | 101 | 106 | 86.2 (inactive) | 122 (inactive) |
| Cl.N[C@@H](Cc1cnc[nH]1)C(=O)O [L-Histidine hydrochloride] | 101 | 109 | 99 (inactive) | 95.8 (inactive) |
| CC1Cc2ccccc2N1NC(=O)c1ccc(Cl)c(S(N)(=O)=O)c1 (stereo not drawn) [Indapamide] | 106 | 101 | 88.5 (inactive) | 112 (inactive) |
| O=C(C=Cc1ccc(O)cc1)CC(=O)C=Cc1ccc(O)cc1 [bis-demethoxycurcumin] | 82.7 | 98.6 | 92.7 (inactive) | 104 (inactive) |
| O=C(CCCCCCC(=O)Nc1ccccc1)NO | 101 | 95.7 | 121 (active) | 100 (inactive) |
| COc1cc2nccc(Oc3ccc(NC(=O)Nc4cc(C)on4)c(Cl)c3)c2cc1OC.O [VEGFR Tyrosine Kinase Inhibitor IV] | 82.4 | 90.7 | 94 (inactive) | 121 (inactive) |
| CC1CC2C(C(O)CC3(C)C2CCC3(O)C(=O)CO)C2(C)C=CC(=O)C=C12 (stereo not drawn) [Methylprednisolone] | 99.4 | 102 | 88.6 (inactive) | 114 (inactive) |
| COc1ccc(C(=O)Nc2sc3c(c2C(N)=O)CCCC3)cc1OC [Flt-3 Inhibitor] | 96.7 | 105 | 94.7 (inactive) | 119 (inactive) |
| OCC(CO)(CO)NCC(O)Cn1c2ccc(Cl)cc2c2cc(Cl)ccc21 (stereo not drawn) | 74.3 | 76.8 | 125 (active) | 168 (active) |
| Cc1c(C(=O)O)c(O)cc2c1C(=O)c1c(O)c(C3OC(CO)C(O)C(O)C3O)c(O)c(O)c1C2=O (stereo not drawn) [Carminic acid] | 101 | 107 | 102 (inactive) | 99.8 (inactive) |
| O=C(C=CC=Cc1ccc2c(c1)OCO2)N1CCCCC1 [Piperine] | 100 | 97 | 96.8 (inactive) | 104 (inactive) |
| Cl.NC1(C(=O)O)CCCCC1 [1-Amino-1-cyclohexanecarboxylic acid hydrochloride] | 100 | 106 | 95.3 (inactive) | 86.6 (inactive) |
| NC(CC(=O)[O-])C(=O)O.NC(CC(=O)[O-])C(=O)O.[Mg+2] [magnesium bis[(3S)-3-amino-3-carboxypropanoate]] | 101 | 102 | 94.5 (inactive) | 109 (inactive) |
| O=c1cc(-c2ccc(O)cc2)oc2cc(O)cc(O)c12 [Apigenin] | 93.5 ± 3 | 104 ± 3.7 | 89.2 (inactive) | 99.9 (inactive) |
| N[C@@H](COP(=O)(O)O)C(=O)O [O-Phospho-L-serine] | 99.1 | 101 | 94.9 (inactive) | 96.7 (inactive) |
| CN(C)CCC(c1ccc(Cl)cc1)c1ccccn1.O=C(O)C=CC(=O)O (single isomer, unassigned; (+)) [(+)-Chlorpheniramine maleate] | 104 | 104 | 99.2 (inactive) | 88.5 (inactive) |
| CCCCCC=CCC=CCC1OC1CC=CCCCC(=O)O (stereo not drawn) [8,9-Epoxyeicosatrienoic acid] | 103 | 101 | 97.7 (inactive) | 104 (inactive) |
| CCOC(=O)CNC(=O)[C@@H]1CCCN1C(=O)Cc1ccccc1 | 102 | 109 | 97.4 (inactive) | 87.1 (inactive) |
